Source: PubChem BioAssay AID720519 (National Center for Advancing Translational Sciences (NCATS), 2013)
Results filed as inconclusive are left out. Values without a mark were called inactive. The source made the active and inactive calls. Calls follow the shape of the dose curve; as a rule, active = well fitted activation curve with a large enough effect; inconclusive = small, poorly fitted or top-dose-only effect; inactive = flat fitted curve, though single readings scatter.

Assay: qHTS for Inhibitors of Cell Surface uPA Generation: Confirmatory Assay for Cherry-picked Compounds; as to inhibition: 0% is about no effect
Conditions: cell surface uPA activity generation, qHTS confirmation; series mostly up to 115 µM; inhibition: at the top concentration
In short: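 RAW 264.7 cells at 4000/well, incubated overnight, then treated with compounds. After 24 h at 37 C, viability was read by ATPlite luminescence. An increase in signal indicates blocked uPA-dependent LF entry.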
Potency is read from the fitted curve at half-maximal effect.

Row | SMILES | inhibition | Potency
1 | O=C1CC(/C=C/c2ccc(Cl)cc2)=Nc2ccccc2N1 | -2.63% | –
2 | COc1ccc(CC(=O)OCC(=O)NNC(=O)c2ccccc2)cc1 | -3.04% | –
3 | Cc1nc([N+](=O)[O-])cn1CCCCN1C(=O)c2ccccc2C1=O | -1.31% | –
4 | CC(C)(C)S(=O)(=O)N1C[C@H]2CC/C=C\C/C(c3ccccc3)=C\2[C@@H]1CCO | -0.435% | –
5 | COc1ccc2cc(CCNC(=O)c3ccc4c(c3)OCO4)c(=O)[nH]c2c1 | -1.6% | –
6 | CC1CCCN(S(=O)(=O)c2cccc([N+](=O)[O-])c2)C1 (centres undefined) | 0.952% | –
7 | CCC(COC)NC(=O)CCc1nnc(Cc2c[nH]c3ccccc23)o1 (centres undefined) | -1.15% | –
8 | CC(=O)Nc1c2c(nn1-c1cccc(C)c1)CSC2 | -0.352% | –
9 | CCCOC(=O)CSC1=C(C#N)C(c2ccccc2Cl)CC(=O)N1 (centres undefined) | -3.31% | –
10 | Cc1cc(NC(=O)COc2cccc([N+](=O)[O-])c2)no1 | -2.33% | –
11 | O=C(NCCc1ccccc1)C1CCC(=O)N(Cc2cccc(C(F)(F)F)c2)C1 (centres undefined) | -2.36% | –
12 | Cc1ccccc1NC1c2ccccc2C(=O)N1Cc1ccco1 (centres undefined) | -2.23% | –
13 | CCN(CC)S(=O)(=O)c1ccc(C(=O)Nc2cccc(C)c2)cc1 | -3.11% | –
14 | CCC(=O)N1CCC(NC(=O)Nc2ccc(OC(F)(F)F)cc2)CC1 | -0.395% | –
15 | CC(C)CCN1C(=O)c2ccc(-c3nc4ccccc4c(=O)o3)cc2C1=O | -1.5% | –
16 | Cc1ccccc1C(=O)NCC(=O)Nc1ccc(C)c(S(=O)(=O)N2CCCCCC2)c1 | -3.15% | –
17 | O=C(NC1CCCCC1)C(c1ccco1)N(C(=O)c1csnn1)c1cccc(Cl)c1 (centres undefined) | 1.05% | –
18 | C[C@H](CO)N1C[C@H](C)[C@@H](CN(C)C(=O)Nc2ccccc2)Oc2ccc(NC(=O)Cn3cnnn3)cc2C1=O | -0.16% | –
19 | C[C@@H](NC(=O)c1nc[nH]c1C(=O)NCc1ccc(CNC(=O)OC(C)(C)C)cc1)c1ccccc1 | -3.16% | –
20 | CCN(CC)CCNC(=O)/C(=C/c1cn(CC)c2ccccc12)NC(=O)c1cc(OC)c(OC)c(OC)c1 | 0.948% | –

Row | SMILES | inhibition | Potency
21 | CCC(C)Nc1cc(C)nc2ncnn12 (centres undefined) | -1.7% | –
22 | COc1ccc(NC(=O)Nc2nnc(N3CCCCC3C)s2)cc1OC (centres undefined) | -1.68% | –
23 | CC1(C)CC(=O)C([N+](=O)[O-])=C(NCCCC(=O)O)C1 | 1.47% | –
24 | CCOc1cc(N2CCOCC2)c(OCC)cc1NC(=O)c1[nH]c(C)c(C(C)=O)c1C | -2.42% | –
25 | COc1ccc(-c2cccc(-c3cc(=O)oc4cc(OC)c(OC)c(OC)c34)c2)cc1 | -2.12% | –
26 | Cc1ccc(NC(=O)C(C)S)cc1 (centres undefined) | -3.16% | –
27 | COc1ccc(/C=N/NC(=O)COc2ccc3ccccc3c2)c(C(=O)O)c1OC | -2.14% | –
28 | CC(=O)c1ccc(N=C2SCCCN2C(=O)C2CCCCC2)cc1 | -2.64% | –
29 | CCOC(=O)CN1C(=O)N[C@@H](c2ccccc2)C(C(C)=O)=C1C | 0.539% | –
30 | O=C(O)CSc1nnc(COc2ccccc2)n1-c1ccccc1 | -1.25% | –
31 | COc1ccc(Cc2nnc(NC(=O)Nc3ccc(F)cc3)s2)cc1 | 10.6% | –
32 | COC(=O)CCNS(=O)(=O)c1ccc2nsnc2c1 | -0.28% | –
33 | Nc1ccc(S(=O)(=O)c2ccccc2)nc1 | -0.688% | –
34 | Cc1ccc(CC2CC(=O)N(c3cc(C)ccc3C)C2=O)cc1 (centres undefined) | 3.02% | –
35 | O=[N+]([O-])c1ccc(-c2cn3c(n2)SCC3)cc1 | -1.85% | –
36 | O=[N+]([O-])c1ccccc1C=NNC(=S)NN=Cc1ccccc1[N+](=O)[O-] | -2.73% | –
37 | COc1cc(CCC(=O)OCC(=O)Nc2ccc(C)cc2Br)cc(OC)c1OC | -1.75% | –
38 | N#C/C(N=Nc1ccccc1O)=N\Nc1ccccc1O | 7.46% | –
39 | C=CS(=O)(=O)c1ccc(Oc2ccc(S(=O)(=O)C=C)cc2)cc1 | – | 58.5 µM (active)
